Assay outcomes deposited in PubChem by National Center for Advancing Translational Sciences (NCATS).
FMDV antiviral: High Throughput Screening for Foot and Mouth Disease Virus Antivirals; FMDV antiviral cell-based qHTS; Potency, µM (titrated, usually from 57.9 µM), for the others: at the highest dose activity change, negative = inhibition, actives largely listed as inhibitors; actives 1.2% (n = 410,000); calls by dose curve; tested in HEK293T cells; also: read-out not given here; nearly all actives have a fitted effect of over 45% in size
VACV mCherry inh: qHTS for Stage-Specific Inhibitors of Vaccinia Orthopoxvirus: mCherry Reporter Primary qHTS. AID 720579, 2013. Vaccinia virus mCherry reporter infection, fluorescence. Potency, µM (highest dose often 36.5 µM), for the others: top-dose activity change, negative = inhibition, actives largely listed as inhibitors. actives 0.63% (n = 310,000); calls by dose curve; tested in A549 cells; also: nearly all actives have a fitted effect of over 35% in size
VACV Venus inh: qHTS for Stage-Specific Inhibitors of Vaccinia Orthopoxvirus: Venus Reporter Primary qHTS. Vaccinia virus Venus reporter expression, fluorescence. Potency, µM (highest dose often 36.5 µM), without a hit: at the highest dose activity change, negative = inhibition, usual class: inhibitors. actives 0.46% (n = 330,000). AID 720580, 2013; calls by dose curve; tested in A549 cells; also: nearly all actives have a fitted effect of over 30% in size
LASV entry inh: qHTS for Inhibitors of binding or entry into cells for Lassa Virus. Potency, µM (highest dose often 37.9 µM), for inactives: at the highest dose activity change, negative = inhibition, most hits filed as inhibitors. actives 1.2% (n = 300,000). AID 540256, 2011. Lassa virus pseudotype entry inhibition, cell reporter; calls by dose curve; tested in HEK293 cells; also: nearly all actives have a fitted effect of over 50% in size
Marburg entry inh: qHTS for inhibitors of binding or entry into cells for Marburg Virus; Marburg virus pseudotyped entry inhibition, cell reporter; Potency, µM (titrated, usually from 37.8 µM), without a hit: at the top dose activity change, negative = inhibition, hits mostly inhibitors; actives 1.8% (n = 300,000); AID 540276, 2011; calls by dose curve; tested in HEK293 cells
HCV inh: qHTS Assay for Inhibitors of Hepatitis C Virus (HCV) | Potency, µM (doses to about 41.8 µM), without a hit: at the top dose activity change, negative = inhibition, hits mostly inhibitors | Huh7.5.1 HCVcc-Cre infection, luciferase reporter, 44 h | AID 651820, 2012 | actives 3.4% (n = 340,000); active = well fitted inhibition curve with a large enough effect; inconclusive = small, poorly fitted or top-dose-only effect, or another doubt; inactive = no such curve, though single readings can be large or run the other way
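Luciferase read-out (15 sec integration) after a 15 min room-temperature substrate step quantifies HCVcc-Cre infection. Cells, 1,000 per well, had compound added 4 h post-plating, then virus at ~0.5 moi, and were cultured 44 h.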
Active calls of the source: *; i = inactive; ? = inconclusive; · = no result given; [ ] = another dose, or the depositor's remark. Hits are enriched below; roughly 5.3% of the tested compounds scored in any of these assays. % is scaled to controls: 0 for no effect and ±100 for the full control effect; potency is read from the fitted curve at half-maximal effect.

SMILES | FMDV antiviral | VACV mCherry inh | VACV Venus inh | LASV entry inh | Marburg entry inh | HCV inh
C=C1[C@@H](O)[C@@H]2O[C@]3(CC[C@H](/C=C/[C@@H](C)[C@@H]4CC(C)=CC5(O[C@H](C[C@@](C)(O)C(=O)OC)CC[C@H]5O)O4)O3)CC[C@H]2O[C@@H]1[C@@H](O)C[C@H](C)[C@H]1OC2(CCCCO2)CC[C@H]1C (some centres undefined) | 10% | 1.3µM* | 1.3µM* | · | · | 0.56µM*
C[C@]12c3[nH]c4ccccc4c3CCN1C(=O)C(CC(=O)NCC13CC4CC(CC(C4)C1)C3)C[C@@H]2C(=O)N1CCCCC1 (some centres undefined) | -22% | ? | -29% | · | · | 1%
CS(=O)(=O)c1cccc(NC(=O)C2CC2)c1 | -11% | ? | -13% | 1%[46.1 µM] | -7%[46.1 µM] | 10%
Oc1ccccc1Nc1nc(NCC2CCCO2)c2ccccc2n1 (centres undefined) | ? | · | · | ? | 15µM* | ?
O=C(OCc1cc(=O)n2nc(C3CC3)sc2n1)c1cccc(NC(=O)c2ccccc2Cl)c1 | ? | -24% | -22% | ? | · | ·
COc1ccccc1N(C)S(=O)(=O)c1ccc(C(=O)Nc2ccncc2)cc1 | 32µM* | i | -18% | -20% | ? | ?
CC1=C(Nc2ccc(C(=O)O)cc2)C(=O)c2ccccc2C1=O | 9% | · | · | · | · | ?
Cc1ccc(-c2csc3ncnc(SCC(=O)Nc4nnc(C)s4)c23)cc1 | -1% | · | · | 3% | ? | 5%
COc1cc(-c2coc3c(C(=O)NCc4ccc(N(C)C)cc4)cccc23)ccc1O | 33% | i | -16% | · | · | ·
COCCSc1nnc(NC(=O)CCS(=O)(=O)c2ccccc2)s1 | -1% | ? | -28% | -11% | 11µM* | ?
Cc1ccc(-n2cc3c(c2-c2ccccc2Br)c(=O)n(C)c(=O)n3C)cc1N | -25% | -15% | -15% | -30%[46.1 µM] | 2%[46.1 µM] | ·
COc1cccc([C@@H]2Oc3ccc(Br)cc3C(=O)[C@@H]2OC(=O)Nc2cc(OC)c(OC)c(OC)c2)c1 | · | · | · | · | 5%[14.2 µM] | ·
CCOc1ccc(-c2cc(C(F)(F)F)c(C#N)c(SCC(=O)Nc3ccccc3)n2)cc1 | -13% | -4% | 9% | -5%[46.1 µM] | -12%[46.1 µM] | ·
COC(=O)c1ccc(NC(=O)CC2C(=O)N(c3cccc(OC)c3)C(=O)N2Cc2ccco2)cc1 (centres undefined) | -3% | -3% | -8% | -18%[46.1 µM] | · | ·
CCCC(=O)Nc1nc(C)c(-c2csc(Nc3cc(OC)ccc3OC)n2)s1 | -22% | -44% | ? | · | · | ?
Brc1ccc(NC2=Nc3ccccc3CC2)cc1 | 6% | · | · | -26% | -24% | 7%
CSc1ccc(/C=C/C(=O)Nc2ccccc2)cc1 | -57% | 0% | -12% | ? | 7.1µM* | -28%
CCOc1ccc(NC(=O)COC(=O)c2ccccc2OCc2ccccc2Br)cc1 | · | -19% | -16% | · | · | ·
COc1ccc(C(=O)c2ccc(Cl)c([N+](=O)[O-])c2)cc1 | ? | -4% | -28% | ? | 5.8µM* | ?
O=C(Nc1ccncc1)c1cccn(Cc2ccccc2)c1=O | ? | i | -12% | -27%[46.1 µM] | ? | 8.9µM*
O=C1C(N2CCOCC2)=C(n2nnc3ccccc32)C(=O)c2ccccc21 | 10µM* | ? | ? | ? | 7.9µM* | 7.1µM*
O=C(Nc1ccc2oc(-c3ccncc3)nc2c1)c1ccc(F)cc1 | -26% | -12% | -7% | -5% | -6% | 22µM*
CN1CC=C2C(C#N)=C(N)C(C#N)(C#N)[C@H](c3ccncc3)[C@H]2C1 | · | · | · | · | -2% | ·
Cc1cc2cc(CN(Cc3cccs3)C(=S)NCc3ccco3)c(=O)[nH]c2cc1C | -29% | -28% | -19% | -28% | 14µM* | 11µM*
Cc1ccc2cc(C#N)c(NCCNC(=O)C3CC3)nc2c1C | ? | · | · | -2% | ? | 10µM*
O=S(=O)(c1cc(F)ccc1F)N1CCN(c2ccccn2)CC1 | -20% | · | · | · | · | 6%
CN(C)S(=O)(=O)c1cccc(N=c2scc(-c3ccc4c(c3)NC(=O)CO4)n2CC2CCCO2)c1 (centres undefined) | 28µM* | · | -20% | ? | ? | ?
CCCCc1c(-c2cccc(OC)c2)ncn1CCc1ccccc1OC | 25µM* | -9% | ? | · | · | ·
Cc1c(/C=N\NC(=O)C2(C)CC2(Cl)Cl)cnn1C (centres undefined) | -2% | -6% | ? | -1% | ? | 16%
